Laboratory results: PubChem BioAssay (EPA / NIEHS)
More than one record can exist for a structure, and the calls need not agree. Calls of active or inactive are those of the source. Rule for the calls: active = hit-call score of the fitted dose curve at least 0.9, where 1 is the maximum; inactive = score below 0.9.

Experiments:
[1] = ATG_NFI_CIS: Attagene CIS-FACTORIAL HepG2 Assay for human Nuclear Factor I (NFI) (AID 2282989); conditions: HepG2 cis-regulatory reporter, NFI response element transcription; actives raise or lower the signal
Method in brief: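 Reporter transcription driven by endogenous transcription factors in HepG2 cells; 24 h treatment. Quantitation by labelled RT-PCR fragments on capillary electrophoresis, gain- or loss-of-signal relative to DMSO.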

[2] = target: Myc proto-oncogene protein (Homo sapiens) (UniProt P01106); experiment: ATG_Myc_CIS: Attagene CIS-FACTORIAL HepG2 Assay for human Myelocytomatosis (Myc) Proto-Oncogene Transcription Factor (AID 2282990); conditions: HepG2, Attagene cis-reporter transcription factor activity; actives raise or lower the signal
Sequence of Myc proto-oncogene protein (Homo sapiens) (P01106 whole entry, looked up): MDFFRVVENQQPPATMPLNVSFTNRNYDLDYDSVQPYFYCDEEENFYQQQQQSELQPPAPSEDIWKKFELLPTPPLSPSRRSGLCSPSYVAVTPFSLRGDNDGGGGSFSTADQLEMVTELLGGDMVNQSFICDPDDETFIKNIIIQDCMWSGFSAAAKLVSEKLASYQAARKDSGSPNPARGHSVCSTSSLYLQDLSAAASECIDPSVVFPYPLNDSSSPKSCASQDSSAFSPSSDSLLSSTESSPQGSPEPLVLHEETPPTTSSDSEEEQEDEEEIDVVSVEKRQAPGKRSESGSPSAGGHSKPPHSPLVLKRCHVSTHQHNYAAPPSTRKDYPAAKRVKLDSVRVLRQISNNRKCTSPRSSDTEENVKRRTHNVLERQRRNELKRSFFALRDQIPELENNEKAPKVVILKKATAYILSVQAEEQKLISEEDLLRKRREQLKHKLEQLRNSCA
Method in brief: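 Transiently transfected HepG2 cells bearing cis-promoter reporter units for endogenous transcription factors; 24 h exposure. Reporter mRNA measured by RT-PCR, 6-FAM primer extension, HpaI cut and capillary electrophoresis; bidirectional fit relative to DMSO.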

[3] = ATG_NF_kB_CIS: Attagene CIS-FACTORIAL HepG2 Assay for human Nuclear Factor Kappa B (NF-kB) (AID 2282991); conditions: HepG2 Attagene cis-factorial NF-kB reporter mRNA; actives raise or lower the signal
Method in brief: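 Multiplexed cis-reporter assay in transiently transfected HepG2. 24 h treatment; RNA isolated, RT-PCR, labelled fragments resolved by CE. DMSO baseline.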

[4] = ATG_NRF2_ARE_CIS: Attagene CIS-FACTORIAL HepG2 Assay for human Nuclear Factor Erythroid 2 Related Factor 2 (NFR2) response to Antioxidant Response Elements (ARE) (AID 2282992); conditions: HepG2 Attagene ARE/NRF2 reporter, transcription factor activity; actives raise or lower the signal;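 for AC50: reporter mRNA level measured by RT-PCR and capillary electrophoresis fluorescence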
Method in brief: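 Fluorescence intensity of reporter-specific cDNA fragments, separated by capillary electrophoresis, reflects mRNA induction in transfected HepG2 cells at 24 h. Activity is fitted bidirectionally, DMSO serving as baseline.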

[5] = ATG_Oct_MLP_CIS: Attagene CIS-FACTORIAL HepG2 Assay for human Octamer-Binding Transcription Factor (Oct) (AID 2282993); conditions: HepG2 Attagene cis-factorial Oct reporter, mRNA; actives raise or lower the signal
Method in brief: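 Transfected HepG2 cells, 24 h treatment. Reporter mRNA quantified by RT-PCR–capillary electrophoresis; bidirectional fitting against DMSO.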

[6] = target: Cellular tumor antigen p53 (Homo sapiens) (UniProt P04637); experiment: ATG_p53_CIS: Attagene CIS-FACTORIAL HepG2 Assay for human p53 Transcription Factor (AID 2282994); conditions: HepG2 p53 cis-element reporter, Attagene mRNA; actives raise or lower the signal
Sequence of Cellular tumor antigen p53 (Homo sapiens) (P04637 whole entry, looked up): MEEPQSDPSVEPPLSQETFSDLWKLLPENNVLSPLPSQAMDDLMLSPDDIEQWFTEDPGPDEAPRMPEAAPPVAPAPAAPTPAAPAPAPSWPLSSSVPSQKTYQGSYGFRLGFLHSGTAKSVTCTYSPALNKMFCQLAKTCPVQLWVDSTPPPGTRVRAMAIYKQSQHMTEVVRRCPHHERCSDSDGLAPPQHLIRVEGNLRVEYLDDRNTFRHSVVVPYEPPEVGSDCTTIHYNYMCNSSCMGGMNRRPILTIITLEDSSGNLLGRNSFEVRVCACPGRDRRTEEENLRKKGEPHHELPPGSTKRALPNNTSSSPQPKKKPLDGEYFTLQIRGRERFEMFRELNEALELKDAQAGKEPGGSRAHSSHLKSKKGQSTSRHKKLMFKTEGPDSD
Method in brief: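 Transiently transfected HepG2 (multiple cis reporter transcription units); exposure 24 h; reporter RNA via RT-PCR, 6-FAM extension, 2 h HpaI digest at 37 C, CE detection; DMSO baseline.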

[7] = BSK_3C_TissueFactor: BioMAP Diversity Plus: 3C Assay for Tissue Factor Biomarker Activity (AID 2282997); conditions: BioMAP 3C HUVEC, tissue factor biomarker readout; actives raise or lower the signal
Method in brief: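 Tissue factor on primary human umbilical vein endothelium was read by ELISA 24 h after dosing, gain or loss relative to DMSO. Cytotoxicity ran alongside via SRB (0.1%, TCA-fixed, 560 nm).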

[8] = BSK_3C_uPAR: BioMAP Diversity Plus: 3C Assay for Urokinase-type plasminogen activator receptor (uPAR) Biomarker Activity (AID 2282998); conditions: BioMAP 3C HUVEC, uPAR biomarker ELISA; actives raise or lower the signal
Method in brief: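 Readout: ELISA for surface uPAR. System: human umbilical vein endothelial primary cells, 24 h after chemical exposure. Analysis: bidirectional fit, DMSO baseline.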

[9] = BSK_3C_VCAM1: BioMAP Diversity Plus: 3C Assay for Vascular cell adhesion molecule 1 (VCAM1) Biomarker Activity (AID 2282999); conditions: BioMAP 3C HUVEC, VCAM1 ELISA, cytokine-stimulated; actives raise or lower the signal
Method in brief: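 HUVEC primary cells, 24 h compound exposure; VCAM-1 by ELISA; gain/loss of signal fitted bidirectionally vs DMSO baseline.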

[10] = BSK_4H_Eotaxin3: BioMAP Diversity Plus: 4H Assay for Eotaxin 3 Biomarker Activity (AID 2283000); conditions: primary human endothelial cells (HUVEC); actives raise or lower the signal
Method in brief: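 Human umbilical vein endothelial cells (BSK_4H system) dosed with test chemical; Eotaxin-3 (CCL26) measured by ELISA 24 h after dosing. Bidirectional curve fitting relative to DMSO negative control as baseline.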

Measured: AC50

CCc1c(C)cc(N)c(CC)c1N
inactive: [1] | [2] | [3] | [4] | [5] | [6] | [7] | [8] | [9] | [10]

c1ccc2c(c1)c1cccc3ccc4cccc2c4c31
inactive: [1] | [2] | [3] | [4] | [5] | [6] | [7] | [8] | [9] | [10]

Cc1ccc(O)c(C(C)(C)C)c1
active: [2] 79.5 µM | [3] 100 µM | [4] 25.2 µM | [5] 143 µM | [7] 36.7 µM | [8] 20 µM | [9] 30 µM | [10] 35 µM
inactive: [1] | [6]

CC1CCC(C(C)CS)CC1S (stereo unspecified)
active: [2] 52.4 µM | [4] 33.4 µM | [5] 26.1 µM | [6] 52.6 µM | [7] 36.7 µM | [9] 30 µM | [10] 30.3 µM
inactive: [1] | [3] | [8]

O=S(=O)(O)c1cccc2c(S(=O)(=O)O)cccc12
inactive: [1] | [2] | [3] | [4] | [6]

O=C(O)c1ccc([N+](=O)[O-])cc1
inactive: [1] | [2] | [3] | [4] | [5] | [6] | [7] | [8] | [9] | [10]

Nc1cc([N+](=O)[O-])ccc1Cl
active: [4] 62.5 µM
inactive: [1] | [2] | [3] | [5] | [6] | [7] | [8] | [9] | [10]

NCCNCCN
inactive: [1] | [2] | [3] | [4] | [5] | [6] | [7] | [8] | [9] | [10]

CC(C)Oc1ccccc1O
inactive: [1] | [2] | [3] | [4] | [5] | [6] | [7] | [8] | [9] | [10]

O=C1OC2(c3cc(Br)c(O)c(Br)c3Oc3c2cc(Br)c(O)c3Br)c2c(Cl)c(Cl)c(Cl)c(Cl)c21
active: [4] 35.3 µM | [7] 4.1 µM | [8] 1.86 µM | [9] 4.58 µM | [10] 3.71 µM
inactive: [1] | [2] | [3] | [5] | [6]

C=C(C)C(=O)NCCCN(C)C
inactive: [1] | [2] | [3] | [4] | [6]

c1ccc2sc(SN(C3CCCCC3)C3CCCCC3)nc2c1
active: [2] 8.17 µM | [8] 7.59 µM
inactive: [1] | [3] | [4] | [5] | [7] | [9] | [10]

CC(C)(N)CO
inactive: [1] | [2] | [3] | [4] | [6]

CO[Si](CCCn1c(=O)n(CCC[Si](OC)(OC)OC)c(=O)n(CCC[Si](OC)(OC)OC)c1=O)(OC)OC
inactive: [1] | [2] | [3] | [4] | [6]

CCCCC(CC)COC(=O)/C=C\C(=O)OCC(CC)CCCC (stereo unspecified)
inactive: [1] | [2] | [5] | [6] | [7] | [8] | [9] | [10]
active: [3] 45.6 µM | [4] 9.08 µM

C[C@H]1C[C@@H]2[C@H]([C@@H](O)C[C@@]3(C)[C@H]2CC[C@]3(O)C(=O)CO)[C@@]2(C)C=CC(=O)C=C12
inactive: [1] | [2] | [3] | [5] | [6] | [7] | [8] | [9] | [10]
active: [4] 26.7 µM

OC1OC[C@@H](O)[C@H](O)[C@H]1O (stereo partly specified)
inactive: [1] | [2] | [3] | [4] | [5] | [6] | [7] | [8] | [9] | [10]

CC(C)(C)c1cc(CCC(=O)NN)cc(C(C)(C)C)c1O
inactive: [1] | [2] | [3] | [4] | [6]

C#C[C@]1(O)CC[C@H]2[C@@H]3CCC4=Cc5oncc5C[C@]4(C)[C@H]3CC[C@@]21C
inactive: [2] | [3] | [4] | [7] | [9] | [10]
active: [1] 57.1 µM | [5] 29 µM | [6] 24.7 µM | [8] 6.51 µM

BrC1CCC(Br)C(Br)CCC(Br)C(Br)CCC1Br (stereo unspecified)
inactive: [2] | [3] | [6] | [7]
active: [1] 46 µM | [4] 23.1 µM | [5] 58.6 µM | [8] 3.22 µM | [9] 4.6 µM | [10] 3.25 µM

COc1cc(C=O)ccc1OC(=O)C(C)C
inactive: [1] | [2] | [3] | [4] | [5] | [6] | [7] | [8] | [9] | [10]

C=COCCOCCOCCOC=C
inactive: [1] | [2] | [3] | [4] | [6]

CN(CCOc1ccc(CC2SC(=O)NC2=O)cc1)c1ccccn1 (stereo unspecified)
inactive: [1] | [2] | [3] | [5] | [6] | [7] | [9]
active: [4] 15.1 µM | [8] 6.93 µM | [10] 3.97 µM

CC(C)(C#N)c1cc(Cn2cncn2)cc(C(C)(C)C#N)c1
inactive: [1] | [2] | [3] | [4] | [6]

Nc1cc([N+](=O)[O-])ccc1O
inactive: [1] | [2] | [3] | [5] | [6] | [7] | [8] | [9] | [10]
active: [4] 38.1 µM | [10] 14.9 µM

Cc1ccc(Nc2ccc(O)c3c2C(=O)c2ccccc2C3=O)cc1
active: [4] 5.13 µM | [7] 1.13 µM
inactive: [1] | [2] | [3] | [5] | [6] | [8] | [9] | [10]

CCCc1c(OCCCOc2ccc(OCC(=O)O)cc2)ccc(C(C)=O)c1O
inactive: [1] | [2] | [3] | [4] | [5] | [6]

CCCCc1ccc(N)cc1
inactive: [1] | [2] | [3] | [6]
active: [4] 27.2 µM

CCCCC(CC)COCCC#N (stereo unspecified)
inactive: [1] | [2] | [3] | [4] | [5] | [6] | [7] | [8] | [9] | [10]

O=C(O)Cc1cccc2ccccc12
inactive: [1] | [2] | [3] | [4] | [6]

C=C(C)C(=O)O[C@H]1C[C@@H]2CC[C@@]1(C)C2(C)C
active: [4] 72.1 µM | [6] 145 µM | [7] 12.2 µM | [8] 13.5 µM | [9] 26.6 µM | [10] 9.05 µM
inactive: [1] | [2] | [3] | [5]

CCCCC/C=C/C=C/C=O
active: [4] 40.6 µM | [7] 29.5 µM | [8] 31.5 µM | [9] 29.3 µM | [10] 29.9 µM
inactive: [1] | [2] | [3] | [5] | [6]

CC(=O)OCCC(C)CC(C)(C)C (stereo unspecified)
inactive: [1] | [2] | [3] | [4] | [6] | [7] | [8] | [9] | [10]

O=Cc1ccc(Cl)c([N+](=O)[O-])c1
active: [1] 160 µM | [2] 100 µM | [6] 54.5 µM
inactive: [3] | [5]

CCCCCCCCCCCCCCCCCC(=O)OCC(CC)CCCC (stereo unspecified)
inactive: [1] | [2] | [3] | [4] | [6] | [7] | [8] | [9] | [10]

FC1(F)C(F)(F)C(F)(F)C2(F)C(F)(C1(F)F)C(F)(F)C(F)(F)C1(F)C(F)(F)C(F)(F)C(F)(F)C(F)(F)C12F (stereo unspecified)
inactive: [1] | [2] | [3] | [5] | [6]

NC(=O)NC1NC(=O)NC1=O (stereo unspecified)
inactive: [1] | [2] | [3] | [5] | [6]

OCCOCCOCCOCCO
inactive: [1] | [2] | [3] | [6]

O=Nc1ccc(Nc2ccccc2)cc1
inactive: [2]
active: [1] 56.4 µM | [3] 12.1 µM | [5] 33.4 µM | [6] 54.3 µM

CCCC[n+]1ccccc1
inactive: [1] | [2] | [4]

Nc1cc(N)cc(C(=O)O)c1
inactive: [1] | [2] | [3] | [5]

Cc1ccc(C=O)s1
inactive: [1] | [2] | [3] | [5] | [6]

Cc1c(Cl)c(=O)oc2cc(O)ccc12
inactive: [1] | [2] | [3] | [5] | [6]

CC[C@]12CCCN3CCc4c(n(c5ccccc45)[C@@](O)(C(=O)OC)C1)[C@@H]32
inactive: [1] | [2] | [5]
active: [3] 170 µM | [6] 164 µM

CC(CC(C)(C)C)CC(C)(C)CC(C)(C)C (stereo unspecified)
inactive: [1] | [2] | [3] | [5] | [6]

Nc1ccc(F)c([N+](=O)[O-])c1
inactive: [1] | [2] | [3] | [4] | [6]

CCCOCC(C)O (stereo unspecified)
inactive: [1] | [2] | [4] | [5]

C[C@H]1C[C@H]2[C@@H]3CCC4=CC(=O)C=C[C@]4(C)[C@@]3(F)[C@@H](O)C[C@]2(C)[C@@]1(O)C(=O)COP(=O)(O)O
active: [4] 15.6 µM
inactive: [1] | [2] | [3] | [6]

CNC[C@H](O)c1cccc(O)c1
inactive: [1] | [2] | [3] | [5] | [6] | [7] | [8] | [9] | [10]

CC(=O)C=CC1=C(C)CCCC1(C)C
active: [4] 25 µM
inactive: [1] | [2]
